# Assay results reported in PubChem BioAssay.
# Calls of active or inactive are those of the source. No rule for the calls is given here.
# Experiment: inhibition of Brca1/Bard1 split-luciferase complementation, confirmation, counter-screen for Mdm2/MdmX interaction inhibitor project, luminescence, single concentration (AID 504668)
# Conditions: Brca1/Bard1 bimolecular luciferase complementation counterscreen, at 8 µM, stronger effect = higher value
row,Structure (SMILES),inhibition
1,Cc1ccc2cc(CN(CC3CCCO3)C(=S)Nc3ccccc3)c(=O)[nH]c2c1C (stereo not given),35.3% (active)
2,CCOC(=O)C1=C(c2ccccc2)NC(=O)NC1c1ccc(O)c(Cl)c1 (stereo not given),30.5% (active)
3,Oc1ccccc1CNc1ccc(Br)cn1,28.8% (active)
4,COc1cccc(/C=N/Nc2ncnc(Cl)c2N)c1O,30.7% (active)
5,CCOC(=O)/C(=C\c1cccc(O)c1)c1nc2sc(C)c(C)c2c(=O)[nH]1,27% (active)
6,O=c1c2ccccc2nc(/C=C/c2cc(Br)ccc2O)n1CCCO,26.6% (active)
7,O=C1c2ccccc2NC(c2ccc(Cl)cc2Cl)N1O (stereo not given),30.7% (active)
8,COc1ccc(C(NC(=O)c2cccnc2)c2cc(Cl)c3cccnc3c2O)cc1OC (stereo not given),26.3% (active)
9,Nc1nc(Cl)nc2c1ncn2C1CC(O)C(CO)O1 (stereo not given),25.6% (active)
10,O=C(/C=C/c1ccc2ccccc2n1)N1CCN(S(=O)(=O)c2ccc(F)cc2)CC1,35.1% (active)
11,CC(C)c1cc(C(=O)NC2CCCc3c2cnn3-c2ccccc2F)no1 (stereo not given),29.3% (active)
12,N=c1c2c(-c3ccccc3)c(-c3ccccc3)n(Cc3ccco3)c2ncn1Cc1ccco1,31.4% (active)
13,CCN1CCN(c2ccc(Nc3ccnc4ccccc34)cc2)CC1,29.8% (active)
14,CCN(CC)c1ccc(/C=N/NC(=O)CCC(=O)NCc2ccccc2)c(O)c1,33.7% (active)
15,N#CCSc1nc2c(sc(=S)n2Cc2ccco2)c(=O)n1-c1ccc(F)cc1,31.6% (active)
16,COc1cc(OC)c2cc(C(=O)N/N=C/c3cccc(OC)c3O)[nH]c2c1,33.8% (active)
17,N#Cc1c2ccc(O)cc2n2ccccc12,35.2% (active)
18,C=C1CCC2[C@](C)(CO)[C@H](O)CC[C@@]2(C)[C@@H]1C/C=C1\C(=O)OC[C@H]1O (stereo not given in full),27.2% (active)
19,O=C(CCCN1C(=O)/C(=C\c2ccccc2)SC1=S)Nc1ccc(O)cc1,33.2% (active)
20,Cc1ncc(CO)c(/C=N/Nc2ccc(C(F)(F)F)cn2)c1O,33.8% (active)

row,Structure (SMILES),inhibition
1,Brc1cc(Br)c2ncnc(N3CCCCC3)c2c1,27.7% (active)
2,Cc1ccc(S(=O)(=O)N2CCOCC2)cc1C(=O)Nc1nc(-c2ccccn2)cs1,30.4% (active)
3,CC(C)CCNC(=O)C(c1ccncc1)N(Cc1cccs1)C(=O)Cn1nnc(-c2ccc(F)cc2)n1 (stereo not given),26.3% (active)
4,Oc1ccc(Br)cc1CNc1cccc2cccnc12,25.6% (active)
5,CCCOc1ccc(/C=N/Nc2cc(N3CCOCC3)ncn2)c(O)c1,23.7% (active)
6,COc1ccc(C2=Nn3c(nnc3-c3ccccc3F)SC2)cc1OC1CCCC1,28.6% (active)
7,Cc1ccc(N=Nc2ccc(O)c3ncccc23)cc1C,25.6% (active)
8,Cc1nc2ccccn2c1C(=O)/C=C/c1cccc([N+](=O)[O-])c1,27.6% (active)
9,CN(C)CCCNC(=O)/C(=C\c1ccc(-c2ccc(Br)cc2)o1)NC(=O)c1ccccc1,29.2% (active)
10,O=C(N/N=C/c1cc(Br)cc(Br)c1O)c1cccc(N2CCCC2=O)c1,26.3% (active)
11,COc1cc(/C=C/[N+](=O)[O-])ccc1OCc1cccc(C(=O)O)c1,35.1% (active)
12,C/C(=N\NC(=O)c1cc(-c2cccs2)nc2ccccc12)c1ccccn1,28.3% (active)
13,COc1cccc(/C=N/NC(=O)CNC(=O)C(c2ccccc2)c2ccccc2)c1O,28.6% (active)
14,Cc1ccc(NC(=O)Cn2nnc(C(=O)NCCc3ccccc3)c2N)cc1Cl,29.3% (active)
15,Cc1nc(/N=C(\N)NC(=O)NC2CCCCC2)nc2ccccc12,34.4% (active)
16,O=C(NN=C(c1ccccc1)c1ccccn1)c1ccccc1,27.4% (active)
17,CCOC(=O)C1=C(C)n2c(s/c(=C/c3cccc([N+](=O)[O-])c3)c2=O)=NC1c1ccc(O)c(OC)c1 (stereo not given),26.4% (active)
18,CCOc1ccc2nc(NC3=NC(c4ccc(OC)cc4)CC(=O)N3)nc(C)c2c1 (stereo not given),30.6% (active)
19,COc1cccc(/C=C2\SC(=S)N(CCC(=O)NCCc3ccc(O)cc3)C2=O)c1,35.4% (active)
20,COc1ccc(C)cc1NC(=O)c1ccccc1NS(=O)(=O)c1ccc(Cl)s1,32.4% (active)
